Compound activity from PubChem.
Hits are enriched below; roughly 2.9% of the tested compounds scored in any of these assays.
Glyco luc inh = increase of ERlucT glycosylation luciferase signal, primary screen, N-linked glycosylation inhibitor project, D54 ERlucT cells, luminescence, set 2 | D54 ERlucT glycosylation luciferase reporter, 24 h; percent of 100 nM tunicamycin response | reporter increase, % at 12.5 µM | 0.23% of 360,000 active;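 active = mean luciferase reporter signal, scaled so untreated is 0 and the glycosylation-blocking control 100, at or above a set limit in every replicate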;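 note: luciferase carries N-glycosylation sites so blocking glycosylation raises the light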
Wnt bcat act = Wnt/beta-catenin pathway activators, primary screen, cell-based, plate reader, single point. activation, % at 9.35 µM. AID 743398, 2014. Wnt/beta-catenin reporter cell assay, activator. 1.2% of 300,000 active; in the data active = activation above about 30%, passing the limit was not always enough
esBAF inh = Bmi1 luciferase reporter increase in mESCs, primary screen, esBAF inhibitor project, mouse ES cells, Bmi1 luciferase knock-in, single point. reporter increase, % at 12.5 µM. 2% of 350,000 active. 24 h; 100% = twice the neutral-well signal; in the data active = activation above about 40%;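 note: a rise in the Bmi1 reporter signal indicates esBAF inhibition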
Vif inh = HIV Vif self-association inhibitors, primary screen, imaging, HEK293T, single point; inhibition, % at 7.49 µM; AID 602346, 2012; 0.35% of 340,000 active; HEK293T cells, Vif self-association by quenched fluorescence, 24 h; in the data active = inhibition above about 50%, passing the limit was not always enough
PvdQ inh = P. aeruginosa PvdQ acylase inhibitors, primary screen, biochemical, fluorescence, plate reader and imaging, single point; PvdQ acylase [Pseudomonas aeruginosa LESB58]; purified PvdQ acylase; inhibition, % at 10 µM; 0.063% of 340,000 active; AID 488965, 2010; in the data active = inhibition above about 30%, passing the limit was not always enough
MITF TRPM1 HTS = activators of MITF-driven TRPM1 promoter reporter, primary screen, cell-based, SK-MEL-5, luciferase, single point; activation, % at 12.5 µM; AID 588334, 2011; SK-MEL-5 TRPM1-promoter luciferase, 24 h; % of positive control, neutral wells = 0; 0.75% of 300,000 active;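 active = mean activation of at least 80% with every replicate also reaching 80%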
Numbers stand for hits; . = inactive; ? = inconclusive; / = no result shown.

SMILES	Glyco luc inh	Wnt bcat act	esBAF inh	Vif inh	PvdQ inh	MITF TRPM1 HTS
CO[C@@H]1CN(C)C(=O)c2cc(NC(=O)C3CC3)ccc2OC[C@@H](C)N(C(=O)c2cccnc2)C[C@@H]1C	/	/	.	/	/	/
N=c1c(S(=O)(=O)c2ccc(Cl)cc2)cc2c(=O)n3ccccc3nc2n1CCc1ccccc1	50.2	.	.	.	.	.
CCCC(=O)Nc1ccc2c(c1)C(=O)N(C)[C@@H]1CC[C@@H](CC(=O)NCC(F)(F)F)O[C@@H]1CO2	/	/	.	/	/	/
C[C@@H]1CN([C@H](C)CO)C(=O)c2cc(NS(=O)(=O)c3ccc(Cl)cc3)ccc2O[C@H]1CN(C)C(=O)Nc1ccc2c(c1)OCO2	/	/	.	/	/	/
O=C(OCc1ccccc1)N1CCC2CC1c1ccc(N3CCOCC3)cc12 (stereo not drawn)	.	.	46.5	.	/	/
COc1ccccc1-c1cc(C(=O)N2CCOCC2)no1	.	.	?	.	.	105
COc1cccc(Nc2nn3c(=O)c4ccccc4nc3s2)c1	.	/	69	.	.	114
CN(C(=O)CCc1nnc(-c2ccc(-c3ccccc3)cc2)o1)C1CCOCC1	.	.	.	.	.	.
C[C@H](CO)N1C[C@H](C)[C@H](CN(C)Cc2ccc3c(c2)OCO3)OCCCC[C@H](C)Oc2ccc(NS(=O)(=O)c3ccc(F)cc3)cc2C1=O	/	/	.	/	/	/
O=C(CCN1CCOCC1)c1ccc2c(c1)OCCO2	.	/	.	.	.	.
COc1ccccc1-c1ccc([C@@H]2[C@@H](C#N)N(C(=O)C3CC3)[C@@H]2CO)cc1	/	/	.	/	/	/
O=C(NCC(=O)N1CCC(Cc2ccccc2)CC1)c1ccccc1F	.	45	53	/	/	/
O=C(Nc1ccc2c(c1)Cc1ccccc1-2)c1ccc(Br)o1	.	.	51	.	.	.
C[C@H](CO)N1C[C@H](C)[C@@H](CN(C)Cc2ccccc2)Oc2ncc(C#CC3(O)CCCC3)cc2C1=O	/	/	.	/	/	/
CCc1ccc(N2C(=O)Nc3ccccc3C2(O)C(=O)N2CCN(c3ccccn3)CC2)cc1 (stereo not drawn)	37.6	.	.	.	.	.
Cc1cc(C(=O)COC(=O)c2ccc(NC(=O)CC#N)cc2)c(C)n1-c1ccc(OC(F)F)cc1	.	.	/	.	.	.
O=C(Nc1ccc(F)cc1)c1ccc2c(c1)S(=O)(=O)N=C1CCCCCN12	.	.	.	.	.	.
Cn1cccc1C(=O)NCC1COc2ccccc2O1 (stereo not drawn)	.	?	55	.	.	88
COc1cccc(NC(=O)CN(C)C(=O)c2csc3c2CCCC3)c1	.	.	.	.	.	.
O=C(Nc1ccc(SC(F)F)cc1)c1ccc2nccnc2c1	.	/	122	.	.	.
Cc1cc(C)n2ncc(/C(N)=N/OC(=O)c3ccccc3F)c2n1	.	37.8	/	.	.	?
CCCOc1c(Br)cc(C2C3=C(CCCC3=O)N(CC)C3=C2C(=O)CCC3)cc1OC	.	.	44	.	.	.
O=C1c2cccc3c(N4CCCCC4)ccc(c23)C(=O)N1c1ccc(O)cc1	.	.	/	112	.	.
COc1cccc(S(=O)(=O)Nc2ccc3c(c2)[C@H]2C[C@H](CC(=O)NCc4cccc(F)c4)O[C@@H](CO)[C@H]2O3)c1	/	/	.	/	/	/
Cc1cc(C(=O)COC(=O)c2ccc[nH]c2=O)c(C)n1C1CC1	.	.	.	/	.	.
SMILES	Glyco luc inh	Wnt bcat act	esBAF inh	Vif inh	PvdQ inh	MITF TRPM1 HTS
Cc1ccc(NC(=S)NC(=O)C2CCCCC2)c(Br)c1	.	.	62.8	.	.	.
N/C(=N\OC(=O)Cc1cccs1)c1ccccc1	.	/	72	.	.	/
COc1ccc(NC(=O)Nc2ccc3c(c2)CC(=O)N([C@H](C)CO)C[C@H](C)[C@@H](CN(C)C)O3)cc1	/	/	.	/	/	/
C[C@H](CO)N1C[C@H](C)[C@H](CN(C)Cc2ccccc2)OCCCC[C@H](C)Oc2ccc(NC(=O)Nc3cccc4ccccc34)cc2C1=O	/	/	.	/	/	/
C[C@@H]1CN([C@@H](C)CO)C(=O)c2cc(-c3cncnc3)cnc2O[C@@H]1CN(C)C(=O)Cc1cccnc1	/	/	.	/	/	/
COc1cccc(-c2nnc(SCC(=O)N(C(C)C)C(C)C)o2)c1	.	50	.	.	.	.
O=C(CCCC(=O)c1ccc(F)cc1)c1ccc(F)cc1	.	37	55	.	.	131
Cc1ccc(S(=O)(=O)N2CCN(C(=O)c3n[nH]c(=O)c4ccccc34)CC2)c(C)c1	.	.	.	52.6	.	.
Cc1noc(C)c1COc1ccccc1C(=O)N(C)Cc1ccco1	.	38	.	.	.	.
Cc1noc(C)c1S(=O)(=O)Nc1ccc2c(c1)CC(=O)N([C@@H](C)CO)C[C@@H](C)[C@H](CN(C)S(=O)(=O)c1c(C)noc1C)O2	/	/	.	/	/	/
CC(C)NC(=O)N1C[C@H]2[C@@H](c3ccccc31)[C@@H](CO)N2C(=O)c1ccncc1	/	/	.	/	/	/
C[C@H]1CN([C@@H](C)CO)C(=O)c2cccc(NC(=O)C3CCOCC3)c2O[C@H]1CN(C)S(=O)(=O)c1ccc(Cl)cc1	/	/	.	/	/	/
O=C(C[C@H]1CC[C@@H]2[C@H](COC[C@H](O)CN2C(=O)c2ccc3c(c2)OCO3)O1)NC1Cc2ccccc2C1	/	/	.	/	/	/
N#C[C@@H]1[C@@H](c2ccc(/C=C/c3ccccc3)cc2)[C@@H](CO)N1C(=O)C1CCC1	/	/	.	/	/	/
CCC(=O)NC[C@@H]1[C@@H](c2ccccc2)[C@H](CO)N1C(=O)C1CCC1	/	/	.	/	/	/
CC(=O)Nc1cc(-c2ccc(N3CCN(C)CC3)cc2)cn2c(-c3ccccc3)cnc12	.	37.7	.	.	/	/
C[C@@H]1CN([C@@H](C)CO)C(=O)c2cccc(NS(C)(=O)=O)c2O[C@H]1CN(C)C(=O)Nc1ccc2c(c1)OCO2	/	/	.	/	/	/
COc1ccc(-c2cn3cc(C(=O)NN)ccc3n2)cc1	.	.	/	.	.	.
CCOc1ccc(-c2cnc3cccnn23)cc1	.	.	.	.	/	/
C[C@@H]1CN([C@H](C)CO)C(=O)CCCn2nncc2CO[C@H]1CN(C)C(=O)Nc1ccc(-c2cccs2)cc1	/	/	.	/	/	/
CCCc1cn(CC[C@@H]2CC[C@H](NC(=O)Nc3ccccc3F)[C@@H](CO)O2)nn1	/	/	.	/	/	/
O=C(NC1CCCC(C(F)(F)F)C1)c1ccc([N+](=O)[O-])o1 (stereo not drawn)	29	.	.	.	.	.
CC1(C)CC2(C)OC2C2(C1)N=NC(=Nc1ccccc1)O2 (stereo not drawn)	45.2	/	/	.	/	/
